This is a sample that favours compounds with a hit; in the whole collection about 1.9% have one here.
PP5 inh: PP5 phosphatase inhibitors, primary screen, biochemical, fluorescence; purified PP5c, OMFP substrate fluorescence; inhibition, % at 6.7 µM; 320,000 compounds, 0.18% hits;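 active = inhibition above the campaign's mean inhibition across all tested compounds plus 3 SD, cut at about 9.5% in these data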;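 also: 0% = DMSO only and 100% = 100 µM cantharidin control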
ATG4B inh: ATG4B protease inhibitors, primary screen, biochemical, fluorescence, uHTS; AID 504462, 2011; 340,000 compounds, 0.51% hits; inhibition, % at 8.33 µM; Cysteine protease ATG4B (Homo sapiens), Q9Y4P1; ATG4B cleavage of LC3-PLA2, NBD-HPC fluorescence, 1 h; in the data active = inhibition above about 40%
Target sequence (Q9Y4P1 whole entry, looked up): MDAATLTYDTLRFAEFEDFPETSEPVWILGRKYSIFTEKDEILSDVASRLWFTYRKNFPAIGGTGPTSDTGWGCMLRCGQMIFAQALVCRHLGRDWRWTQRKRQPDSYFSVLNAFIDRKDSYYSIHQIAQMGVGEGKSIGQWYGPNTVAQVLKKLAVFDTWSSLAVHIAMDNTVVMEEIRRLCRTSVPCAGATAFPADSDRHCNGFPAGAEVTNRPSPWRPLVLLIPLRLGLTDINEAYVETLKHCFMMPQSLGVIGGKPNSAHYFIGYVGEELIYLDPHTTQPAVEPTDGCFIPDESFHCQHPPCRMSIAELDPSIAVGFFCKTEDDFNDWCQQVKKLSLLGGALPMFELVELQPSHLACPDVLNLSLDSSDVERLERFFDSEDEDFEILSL
PP1 inh: PP1-alpha phosphatase inhibitors, primary screen, counter-screen for PP5 inhibitor project, biochemical, fluorescence, OMFP substrate, single point; purified PP1alpha; inhibition, % at 6.7 µM; 320,000 compounds, 0.9% hits; AID 2235, 2010; Serine/threonine-protein phosphatase PP1-alpha catalytic subunit (Homo sapiens), P62136;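 active = inhibition above the mean inhibition of all tested compounds plus 3 SD, computed separately for each screening campaign, cut at about 15% in these data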
Cardio protect: cardioprotection against H2O2-induced cell death, primary screen, uHTS, H9c2 cells, ATPLite luminescence; 360,000 compounds, 0.63% hits; protection from H2O2 cell death, % at 20 µM; H9c2 cardiomyocytes, H2O2 injury protection, 2 h; AID 588492, 2011;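 active = compounds giving at least 50% protection of heart cells from peroxide-induced death in the single-dose screen, raw or plate-pattern-corrected value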;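 also: 0% = DMSO wells with peroxide and 100% = DMSO wells without peroxide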
* marks the source's active call; other numbers are inactive results; . = no result given.

SMILES	PP5 inh	ATG4B inh	PP1 inh	Cardio protect
COc1cc(C2C(C(=O)c3ccco3)=C(O)C(=O)N2Cc2ccccc2)ccc1O (centres undefined)	0	-4	1	-1
COc1cc(/C=N/NC(=O)c2cc(-c3c(C)nn(-c4ccccc4)c3C)n[nH]2)ccc1O	3	-10	0	51*
CCSc1nnc(NC(=O)C2CC=CCC2C(=O)O)s1 (centres undefined)	-2	0	16*	6
CN(C)c1ccc(C(=O)N=c2sccn2C)cc1[N+](=O)[O-]	3	-12	-2	-10
COC(=O)c1oc2ccc(Br)cc2c1-n1cccc1	0	5	1	-6
Cc1nnc2ccc(-c3cccc(NC(=O)c4ccc(Cl)nc4)c3)nn12	2	29	8	63*
Cc1ccc(NC(=O)c2cccc(NC(=O)/C=C/c3ccco3)c2)cc1C	6	13	3	22
COc1ccc(/C=N/NC(=O)c2nn(-c3ccc(Cl)cc3)c(=O)c3c(N)scc23)cc1	2	-9	17*	0
Cc1ccc(OCCCN2C(=O)C(=O)c3cccc(C)c32)cc1	2	11	16*	-18
Cc1ccccc1-c1cc2nc(-c3ccc([N+](=O)[O-])cc3)cc(=O)n2[nH]1	0	1	16*	26
Cc1ccc(Cn2nnc3c(=O)[nH]c(C4CCN(S(=O)(=O)c5ccc(S(=O)(=O)NC6CC6)cc5)CC4)nc32)cc1	5	-29	17*	2
NC(=O)CC(NC(=O)c1ccccc1)c1ccc(N2CCC(Cc3ccccc3)CC2)c([N+](=O)[O-])c1 (centres undefined)	5	-2	17*	-23
Cc1ccc(C(=O)Nc2nnc(-c3ccco3)o2)cc1	1	2	-2	16
COc1cc(NC(=O)c2cc3nc(-c4ccccc4)cc(-c4ccccc4)n3n2)cc(OC)c1OC	1	0	-2	80*
Cc1ccc(-c2nnc(Nc3ccc(OCC(N)=O)cc3)c3ccccc23)cc1S(N)(=O)=O	3	33	-2	3
C#CCn1c(=NC(=O)c2ccc(S(=O)(=O)N3CCCc4ccccc43)cc2)sc2cc(S(N)(=O)=O)ccc21	0	-17	16*	-6
Cc1[nH]c2ccccc2c1/C=N/NC(=O)c1cccs1	1	-8	1	56*
O=C1c2ccccc2C(=O)N1CC(O)Cn1nnc2ccccc21 (centres undefined)	1	-6	-2	-1
CCn1c(=O)c(=O)n(CC)c2cc(S(=O)(=O)Nc3cc(C)ccc3C)ccc21	-1	-4	-4	3
Cc1cc(C)cc(OCC(=O)Nc2cccc(-c3nnc(-c4ccco4)o3)c2)c1	3	-5	1	54*
COCCCNC(=O)c1c(N)n(-c2cccc(S(N)(=O)=O)c2)c2nc3ccccc3nc12	5	-26	-2	15
CCn1cc(C(=O)O)c(=O)c2cc(F)c(N/N=C/c3ccccc3)cc21	-2	-14	16*	4
COc1ccc(CNC(=O)C(C)OC(=O)CO/N=C(\C)c2ccc3c(c2)OCO3)cc1 (centres undefined)	1	4	-3	-3
O=S(=O)(c1ccc(NCCOc2ccccc2)nc1)N1CCCC1	1	-7	-2	2
CCOc1cc(/C=N\NC(=O)c2ccc(NC(=O)C(C)(C)C)cc2)ccc1OC(=O)c1ccc(C)cc1	0	4	-2	-11
SMILES	PP5 inh	ATG4B inh	PP1 inh	Cardio protect
COC1=C(N)C(=O)c2nc(-c3nc(C(=O)O)c(C)c(-c4ccc(OC)c(OC)c4O)c3N)ccc2C1=O	.	69*	.	.
O=C(CCc1nc2ccccc2c(=O)[nH]1)Nc1cccc(S(=O)(=O)N2CCCCC2)c1	2	-8	0	26
O=C(CCS(=O)(=O)c1ccccc1Cl)NCCC1=CCCCC1	2	-6	0	0
Cc1cc(N2CCOCC2)c2c(N)c(Br)cc(C)c2n1	4	-6	4	52*
CN(C)S(=O)(=O)c1cccc(NC(=O)COC(=O)c2cccnc2Cl)c1	.	-9	.	-2
CCCC1=NN2C(=N)/C(=C\c3ccc(SCc4ccco4)o3)C(=O)N=C2S1	-3	38	43*	-1
C[C@@H]1CN([C@@H](C)CO)C(=O)c2cc(NC(=O)CCN3CCOCC3)ccc2O[C@@H]1CN(C)C(=O)Nc1ccccc1	.	-12	.	5
CN1CCS/C1=C/C=C1\SC(=S)N(CC(=O)O)C1=O	3	-19	8	-12
CS(=O)(=O)N1CCCCC1CCN1CCCCC1 (centres undefined)	.	-3	.	2
O=C(Cn1cnc2sc(-c3ccccc3)cc2c1=O)NCc1ccccc1	5	-2	15*	-9
CC(Oc1ccc2c3c(c(=O)oc2c1)CCCC3)C(=O)NCc1ccncc1 (centres undefined)	0	-4	-1	-4
Cc1cc(C)cc(N(C(=O)CNS(=O)(=O)c2ccccc2)C(C(=O)NCc2ccccc2)c2ccc(C)o2)c1 (centres undefined)	5	9	10	13
COc1ccc(N(CC(=O)Nc2cccc(C(C)=O)c2)S(=O)(=O)c2ccc(NC(C)=O)cc2)cc1	.	-1	.	73*
Cc1cc(C)c2cc3c(N)c(C(=O)N4CCc5ccccc5C4)sc3nc2c1	1	26	2	49*
CCc1ccc2c(c1)C1(NN=C(c3ccc(C)cc3)S1)C(=O)N2 (centres undefined)	2	0	5	20
O=c1nc(N/N=C/c2ccccn2)cn[nH]1	2	8	5	55*
CCOC(=O)C1=C(CSc2nc3c(cc2C#N)CN(C)CC3)OC(N)=C(C#N)C1c1ccc(F)cc1 (centres undefined)	5	-2	16*	13
CCCCNC(=S)Nc1cccc(S(=O)(=O)NC2=NCCC2)c1	-1	5	16*	1
O=C(O/N=C1\CCCc2ccccc21)C1CC1	-1	1	-1	2
Cc1ccc(OCC(=O)Nc2ccc(C)c(F)c2)c([N+](=O)[O-])n1	.	-7	.	-4
COC(=O)c1ccccc1S(=O)(=O)N1CCC(C(=O)NC2CCCCC2C)CC1 (centres undefined)	2	-10	-3	1
CCCN1Cc2cccc(C(N)=O)c2C1=O	0	-6	-5	59*
Fc1cccc(-n2cc(-c3ccccc3)c3c(=S)nc[nH]c32)c1	0	1	-1	64*
CCOC(=O)CC1CCCCN1C(=O)c1cc(COc2cccc3cnccc23)on1 (centres undefined)	-2	23	-1	-13
COc1ccc(Cc2nc3ccccc3n2CC(=O)N/N=C/c2ccc(C)cc2O)cc1OC	3	-11	3	52*
COc1ccc(C(=O)OCC(=O)c2c(N)n(C)c(=O)n(C)c2=O)cc1OC	-1	-4	-4	13
CC(=O)c1ccc(OC(C)c2nc3ccccc3s2)cc1 (centres undefined)	0	2	0	-5

Assay outcomes deposited in PubChem by several laboratories.
